Results filed as inconclusive are left out. Active and inactive are the calls of the source. Unless noted, the call rests on the fitted dose curve; in most records, active means well fitted curve in the direction sought with a large enough effect in the repeat runs; inconclusive means weak or mixed curves; inactive means no such curve, though single readings can be large; an effect the other way counts as inactive or inconclusive.

The source of these data is PubChem BioAssay (Tox21).

A short description of experiment [1]: qHTS assay to identify small molecule antagonists of the androgen receptor (AR) signaling pathway using the MDA cell line in the presence of 0.5 nM R1881 - cell viability counter screen (AID 1259242). Further: nearly all actives have a fitted effect of over 45% in size. The gist of the method:
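Concentration-response screen of compounds for toxicity in MDA-kb2 reporter cells: 16 hr at 37C with 0.5 nM R1881, endpoint live-cell protease fluorescence measured in the reporter wells.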
A general note: In qHTS, concentration-response curves come from the screen itself.

Experiment [2] has as its target Estrogen receptor (Homo sapiens) (UniProt P03372). The experiment is described as follows: qHTS assay to identify small molecule antagonists of the estrogen receptor alpha (ER-alpha) signaling pathway using the BG1 cell line in the presence of 0.1 nM 17-beta-estradiol (AID 1259244). Further: nearly all actives have a fitted effect of over 50% in size. In short, it runs like this:
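Compounds were tested against 0.1 nM (final) 17beta-estradiol in VM7Luc4E2 cells, which express full-length ER-alpha and an ERE-luciferase reporter; luminescence was recorded following 22 h exposure.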

A short description of experiment [3]: qHTS assay to identify small molecule HDAC inhibitors (AID 1259364).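 Further: wild-type HCT-116 cells with endogenous class I/II HDAC activity; top concentration of the series differs between compounds; nearly all actives have a fitted effect of over 45% in size.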 The gist of the method: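 Screening used wild-type human colon HCT-116 cells incubated overnight, dosed with compounds for 2 hours, and assayed with a homogeneous luminogenic HDAC I/II reagent for 30 minutes at room temperature.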
Experiment [4] can be described thus: qHTS assay to identify small molecule HDAC inhibitors - cell viability counter screen (AID 1259365). Further: series mostly up to about 92 µM; nearly all actives have a fitted effect of over 50% in size. The gist of the method: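 HCT-116 (wild type), 1,500 cells/well, overnight 37C/5% CO2; compound in DMSO 2hr; CellTiter-Glo 30min RT; luminescence read.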
Experiment [5] in a line: qHTS assay to identify small molecule antagonists of the sonic hedgehog signaling (Shh) pathway - cell viability counter screen (AID 1259367). Further: nearly all actives have a fitted effect of over 55% in size. In short, it runs like this: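 Cytotoxicity was assessed in parallel with Shh reporter activity by measuring live-cell protease fluorescence (CellTiter-Fluor) in NIH/3T3 cells stably carrying Gli1-Luc, treated with compound under conditioned medium stimulation for 23 hr plus 1 hr reagent incubation.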

Experiment [6] is described as follows: qHTS assay to identify small molecule agonists of the sonic hedgehog signaling (Shh) pathway (AID 1259368; calls by dose curve;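 further: NIH/3T3-derived 3T3Gli1-Luc cells carrying a stable Gli1-driven firefly luciferase reporter; series mostly up to about 92 µM; nearly all actives have a fitted effect of over 15% in size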). In short, it runs like this:
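Hedgehog pathway agonism scored by increased firefly luciferase luminescence in 3T3Gli1-Luc cells treated 24 hr at 37 C; detection used a 30 min room-temperature reagent incubation.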

The nature of experiment [7]: qHTS assay to identify small molecule antagonists of the sonic hedgehog signaling (Shh) pathway (AID 1259369; calls by dose curve; further: nearly all actives have a fitted effect of over 45% in size; further: potency means the concentration at half of the fitted maximal effect). In short, it runs like this: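 NIH/3T3 stable Gli1-Luc clone, 2,000 cells/well, 4hr settle; cpd + conditioned medium 24hr; Luc reagent 30min RT; luminescence.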
The target in experiment [8] is Estrogen receptor beta (Homo sapiens) (UniProt Q92731). The experiment is described as follows: qHTS assay to identify small molecule agonists of the estrogen receptor beta (ER-beta) signaling pathway (AID 1259377; active means well fitted activation curve with a large enough effect in the signal ratio in the repeat runs, not every such curve was filed as active; the % refers to the signal ratio). In short, it runs like this:
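Beta-lactamase reporter readout: fluorescence of LiveBLAzer B/G FRET substrate after 2 h at room temperature, following 16 h compound treatment of ER-beta-UAS-bla HEK293T cells at 37C in 2% charcoal-stripped FBS medium.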

For experiment [9] the target is unchanged. Put plainly: qHTS assay to identify small molecule antagonists of the estrogen receptor beta (ER-beta) signaling pathway (AID 1259378; active means well fitted inhibition curve with a large enough effect in the signal ratio in the repeat runs, not every such curve was filed as active; the % refers to the signal ratio). The gist of the method:
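ER-beta-UAS-bla HEK293T (GripTite) cells in 2% charcoal-stripped FBS medium were preincubated 6 hr at 37C, dosed with compound, then stimulated with 1 nM E2 (final) for 16 hr; beta-lactamase reporter read by B/G FRET fluorescence after 2 hr substrate loading.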

The nature of experiment [10]: qHTS assay to identify small molecule agonists of the androgen receptor (AR) signaling pathway in the presence of an antagonist - cell viability counter screen (AID 1259379).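 Further: MDA-kb2 human breast cancer cells carrying an MMTV luciferase reporter; series mostly up to about 92 µM; nearly all actives have a fitted effect of over 25% in size.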 In short, it runs like this: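 MDA-kb2 viability measured by CellTiter-Fluor fluorescence in the same wells as the luciferase signal; nilutamide 3.0uM final; 15-point compound titration; 16 hr at 37C.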

A short description of experiment [11]: qHTS assay to identify small molecule agonists of the estrogen receptor beta (ER-beta) signaling pathway - cell viability counter screen (AID 1259380). Further: nearly all actives have a fitted effect of over 30% in size. Further: potency means the concentration at half of the fitted maximal effect. The gist of the method:
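Measured: luminescence from CellTiter-Glo after 30 min at room temperature, added to wells already read for the LiveBLAzer FRET reporter (2 hr substrate); ER-beta-UAS-bla HEK293T cells had 16 hr compound treatment at 37C, 5% CO2.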

Experiment [12] deals with Estrogen receptor (Homo sapiens) (UniProt P03372). The experiment is described as follows: qHTS assay to identify small molecule agonists of the estrogen receptor alpha (ER-alpha) signaling pathway in the presence of an antagonist (AID 1259383; calls by dose curve; further: top concentration of the series differs between compounds; nearly all actives have a fitted effect of over 15% in size). In short, it runs like this: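 Quantitative HTS confirmation: compounds titrated at 15 concentrations onto estrogen-deprived VM7Luc4E2 cells carrying a four-ERE luciferase construct, with ICI-182,780 present at 10.0nM final. Signal is luminescence after 22hr exposure.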

Experiment [13] is described as follows: qHTS assay to identify small molecule agonists or antagonists of the thyroid stimulating hormone receptor (TSHR) signaling pathway - wild type cell line counter screen (AID 1259384; calls by dose curve). The gist of the method:
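Wild-type HEK293 cells were plated 18 h at 37 C/5% CO2, pin-dosed with compound plus Ro20-1724 medium, held 30 min at room temperature, then given cAMP-d2 and anti-cAMP-cryptate; fluorescence was read after 1 h. Fifteen concentrations, triplicate.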

A short description of experiment [14]: qHTS assay to identify small molecule agonists of the estrogen receptor alpha (ER-alpha) signaling pathway in the presence of an antagonist - cell viability counter screen (AID 1259386).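 Further: series mostly up to about 92 µM; cells exposed to compounds for 22 h at 37 °C before the viability read; nearly all actives have a fitted effect of over 30% in size.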 The gist of the method:
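The test measures whether compounds kill ER-alpha reporter cells (VM7Luc4E2) under antagonist co-treatment (ICI-182,780, 10.0nM). Fluorescence from CellTiter-Fluor is read after a 22hr exposure.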

Experiment [15] can be described thus: qHTS assay to identify small molecule phospholipidosis (PLD) inducers (AID 1259344; active means well fitted curve in the direction sought with a large enough effect; an effect the other way counts as inactive or inconclusive; further: potency means the concentration at half of the fitted maximal effect). The gist of the method:
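Cells (HepG2, 900 per well) attach for 4 h, receive LipidTOX Red and compound together, incubate 24 h at 37 C, are fixed 30 min with paraformaldehyde/Hoechst, then imaged at one site per well.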

Experiment [16] concerns the target Thyrotropin receptor (Homo sapiens) (UniProt P16473). The experiment is described as follows: qHTS assay to identify small molecule antagonists of the thyroid stimulating hormone receptor (TSHR) signaling pathway (AID 1259385; calls by dose curve; further: nearly all actives have a fitted effect of over 20% in size; further: potency means the concentration at half of the fitted maximal effect). In short, it runs like this:
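TSHR-HEK293 cells were plated and held 18 h at 37C/5% CO2, then given compound plus Ro20-1724 and stimulated with TSH at 1.5 ng/mL final. After 30 min at room temperature, cAMP was detected with cAMP-d2/anti-cAMP-cryptate (1 h) by fluorescence.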

A short description of experiment [17]: qHTS assay to identify small molecule agonists of the sonic hedgehog signaling (Shh) pathway - cell viability counter screen (AID 1259366). Further: nearly all actives have a fitted effect of over 50% in size. Further: potency means the concentration at half of the fitted maximal effect. The gist of the method: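 CellTiter-Fluor fluorescence read-out, 1 hr at 37C, added after 23hr compound exposure. Cells: 3T3 Gli1-Luc, an NIH/3T3 clone with stably integrated Gli1-Luc reporter, plated 4hr before compound.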

Experiment [18] can be described thus: qHTS assay to identify small molecule antagonists of the estrogen receptor beta (ER-beta) signaling pathway - cell viability counter screen (AID 1259382). Further: series mostly up to about 92 µM; nearly all actives have a fitted effect of over 55% in size. The gist of the method:
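Readout: luminescence, CellTiter-Glo, same wells as bla assay. System: ER-beta-UAS-bla GripTite HEK293T, 2% charcoal-stripped FBS. Exposure: compounds plus 1nM 17-beta-estradiol, 16 hr, 37C.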

Experiment [19] has as its target Androgen receptor (Homo sapiens) (UniProt P10275). The experiment is described as follows: qHTS assay to identify small molecule agonists of the androgen receptor (AR) signaling pathway in the presence of an antagonist (AID 1259381; calls by dose curve; further: nearly all actives have a fitted effect of over 15% in size). In short, it runs like this:
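Luminescent ONE-Glo read, 30min at room temperature, follows 16hr compound exposure (15 concentrations) of MDA-kb2 cells at 37C, 0% CO2, with nilutamide added at 3.0uM final.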

Chain of Estrogen receptor beta (Homo sapiens) (Q92731 whole entry, looked up): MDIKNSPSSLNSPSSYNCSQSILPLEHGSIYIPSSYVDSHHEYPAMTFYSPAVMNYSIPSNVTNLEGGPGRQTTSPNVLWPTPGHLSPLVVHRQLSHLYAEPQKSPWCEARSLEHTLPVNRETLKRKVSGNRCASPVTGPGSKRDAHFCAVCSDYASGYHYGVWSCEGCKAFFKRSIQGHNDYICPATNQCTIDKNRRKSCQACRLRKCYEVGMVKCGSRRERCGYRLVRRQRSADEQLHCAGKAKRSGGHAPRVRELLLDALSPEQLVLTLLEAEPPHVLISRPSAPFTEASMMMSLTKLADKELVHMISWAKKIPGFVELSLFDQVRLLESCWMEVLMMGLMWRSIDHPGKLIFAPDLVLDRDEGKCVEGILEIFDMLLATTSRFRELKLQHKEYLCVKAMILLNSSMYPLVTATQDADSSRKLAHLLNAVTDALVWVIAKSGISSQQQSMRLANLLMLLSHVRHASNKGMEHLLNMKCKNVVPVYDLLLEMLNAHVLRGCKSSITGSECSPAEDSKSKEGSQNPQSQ
Chain of Thyrotropin receptor (Homo sapiens) (P16473 whole entry, looked up): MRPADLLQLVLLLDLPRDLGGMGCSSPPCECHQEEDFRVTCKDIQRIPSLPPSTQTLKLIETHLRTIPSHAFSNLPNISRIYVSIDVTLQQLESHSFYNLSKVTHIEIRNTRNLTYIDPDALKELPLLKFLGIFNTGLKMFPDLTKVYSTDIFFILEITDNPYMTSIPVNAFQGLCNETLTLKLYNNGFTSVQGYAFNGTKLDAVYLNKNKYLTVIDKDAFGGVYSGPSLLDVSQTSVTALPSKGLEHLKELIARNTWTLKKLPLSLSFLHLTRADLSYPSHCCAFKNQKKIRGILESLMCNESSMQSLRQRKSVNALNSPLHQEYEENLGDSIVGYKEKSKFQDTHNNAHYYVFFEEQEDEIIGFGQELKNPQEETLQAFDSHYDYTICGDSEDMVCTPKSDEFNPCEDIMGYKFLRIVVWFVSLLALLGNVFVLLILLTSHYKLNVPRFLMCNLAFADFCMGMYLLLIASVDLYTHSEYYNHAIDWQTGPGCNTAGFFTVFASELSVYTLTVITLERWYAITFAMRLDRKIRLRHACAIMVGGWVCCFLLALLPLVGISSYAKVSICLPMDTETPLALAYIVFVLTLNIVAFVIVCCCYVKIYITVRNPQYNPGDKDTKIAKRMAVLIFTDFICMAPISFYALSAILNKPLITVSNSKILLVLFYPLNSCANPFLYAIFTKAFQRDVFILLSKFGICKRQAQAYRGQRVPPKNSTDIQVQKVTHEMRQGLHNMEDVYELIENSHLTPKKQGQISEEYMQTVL
Chain of Estrogen receptor (Homo sapiens) (P03372 whole entry, looked up): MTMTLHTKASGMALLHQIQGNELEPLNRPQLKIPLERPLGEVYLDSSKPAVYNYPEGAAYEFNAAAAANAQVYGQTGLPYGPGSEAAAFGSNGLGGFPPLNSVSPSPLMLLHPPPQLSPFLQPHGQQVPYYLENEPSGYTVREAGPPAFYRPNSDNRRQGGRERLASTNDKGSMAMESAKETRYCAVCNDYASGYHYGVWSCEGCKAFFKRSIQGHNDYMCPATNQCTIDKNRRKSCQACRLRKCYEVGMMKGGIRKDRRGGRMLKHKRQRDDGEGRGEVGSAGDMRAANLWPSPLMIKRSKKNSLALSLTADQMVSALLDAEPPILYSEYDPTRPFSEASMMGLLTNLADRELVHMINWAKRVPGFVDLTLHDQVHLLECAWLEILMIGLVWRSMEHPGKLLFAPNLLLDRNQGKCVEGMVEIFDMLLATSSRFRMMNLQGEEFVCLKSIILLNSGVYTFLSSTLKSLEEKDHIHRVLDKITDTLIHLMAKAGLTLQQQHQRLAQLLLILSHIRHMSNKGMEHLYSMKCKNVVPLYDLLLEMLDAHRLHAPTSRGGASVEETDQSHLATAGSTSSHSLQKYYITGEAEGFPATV
Chain of Androgen receptor (Homo sapiens) (P10275 whole entry, looked up): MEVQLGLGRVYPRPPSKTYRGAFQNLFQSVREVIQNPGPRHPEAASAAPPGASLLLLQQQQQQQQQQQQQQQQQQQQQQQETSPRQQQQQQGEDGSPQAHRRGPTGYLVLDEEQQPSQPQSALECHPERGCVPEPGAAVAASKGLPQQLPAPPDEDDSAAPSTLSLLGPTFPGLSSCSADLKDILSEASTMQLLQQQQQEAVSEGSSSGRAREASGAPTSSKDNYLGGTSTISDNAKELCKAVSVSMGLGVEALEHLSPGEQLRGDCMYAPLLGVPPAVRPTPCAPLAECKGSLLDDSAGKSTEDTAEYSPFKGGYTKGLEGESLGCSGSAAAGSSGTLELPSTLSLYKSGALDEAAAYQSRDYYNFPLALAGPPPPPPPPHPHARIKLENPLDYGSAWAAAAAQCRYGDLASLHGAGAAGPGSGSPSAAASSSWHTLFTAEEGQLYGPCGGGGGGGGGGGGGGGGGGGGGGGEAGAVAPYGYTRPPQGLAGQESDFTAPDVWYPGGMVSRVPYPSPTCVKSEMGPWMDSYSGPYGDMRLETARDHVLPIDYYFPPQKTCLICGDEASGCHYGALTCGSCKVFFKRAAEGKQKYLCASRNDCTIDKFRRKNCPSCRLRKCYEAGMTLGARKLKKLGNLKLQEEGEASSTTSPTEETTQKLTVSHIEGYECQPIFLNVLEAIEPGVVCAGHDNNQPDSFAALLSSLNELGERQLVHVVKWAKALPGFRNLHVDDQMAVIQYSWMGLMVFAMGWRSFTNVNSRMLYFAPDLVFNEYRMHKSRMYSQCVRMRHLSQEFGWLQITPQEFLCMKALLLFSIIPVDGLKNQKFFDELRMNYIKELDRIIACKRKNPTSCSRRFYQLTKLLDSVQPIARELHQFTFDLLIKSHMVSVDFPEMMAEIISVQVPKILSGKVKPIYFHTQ

As to `Cc1cccc(N(C)C(=S)Oc2ccc3c(c2)C2CCC3C2)c1` (stereo not given), the Potency result in [1], in experiment [2], in experiment [3], in [4], in experiment [5] and in experiment [6] was “inactive” in each case. Further, the Potency result in [7], in experiment [8], in [9], in experiment [10], in [11] and in [12] was “inactive” in each case. In experiment [14], the Potency entry is “inactive”. In addition, the result in experiment [13] was inactive.
As to `O=C(Nc1ccc(Oc2ccc(Cl)cc2)c(Cl)c1)c1cc(I)cc(I)c1O`, the Potency result in experiment [1], in experiment [15], in experiment [3], in [4], in [5] and in experiment [6] was “inactive” each time. The Potency result in [16] was “inactive”. Moreover, the Potency is 29.8 µM (active) in experiment [7] and 11.9 µM (active) in experiment [11]. The result in [13] was inactive.
In the case of `CCN(C(=O)N(CC)c1ccccc1)c1ccccc1`, the Potency entry in experiment [1], in experiment [3], in experiment [4], in [17], in experiment [5] and in experiment [6] was “inactive” in each case. Besides, the Potency result in [10], in experiment [11], in [18], in experiment [16] and in [14] was “inactive” in each case. Moreover, in experiment [13], the molecule was called inactive.
`CN1CCC(Nc2ncc3ncnc(Nc4ccc(F)c(Cl)c4)c3n2)CC1`: the Potency result in experiment [1], in experiment [3], in [4], in [6], in [10] and in experiment [19] was “inactive” in each case. Also, the Potency in experiment [15] is 11.2 µM (active); in experiment [17], 29.8 µM (active); in experiment [7], 6.68 µM (active); in experiment [11] it was 11.9 µM (active); in experiment [16], 29.8 µM (active). Also, in [13], the call was inactive.
As for `O=C(O)c1c(Cl)cccc1Cl`, the Potency result in experiment [1], in experiment [3], in experiment [4], in [17], in experiment [5] and in experiment [6] was “inactive” throughout. Further, the Potency result in experiment [7], in [8], in experiment [9], in [10], in [11] and in [18] was “inactive” each time. Moreover, the Potency result in [16] and in experiment [14] was “inactive” in each case. Further, the call in experiment [13] was inactive.
Take `C[n+]1ccn(Cc2ccccc2)c1`: the Potency entry in [1], in experiment [3], in experiment [4], in experiment [17], in experiment [5] and in experiment [6] was “inactive” throughout. Besides, the Potency result in experiment [8], in experiment [9], in experiment [11], in experiment [18], in experiment [12] and in experiment [16] was “inactive” each time. Further, the call in experiment [13] was inactive.
In the case of `CCCCC(CC)COC(=O)c1ccccc1C(=O)O` (stereo not given), the Potency entry in experiment [1], in experiment [15], in [3], in experiment [4], in experiment [17] and in experiment [5] was “inactive” each time. For the same molecule, the Potency result in [6], in experiment [10] and in experiment [14] was “inactive” each time. Further, the outcome in experiment [13] was inactive.
For the molecule `O=C(OCC(COC(=O)c1ccccc1)(COC(=O)c1ccccc1)COC(=O)c1ccccc1)c1ccccc1`, the Potency result in [1], in experiment [3], in experiment [4], in [17], in experiment [5] and in experiment [6] was “inactive” in each case. Further, the Potency result in experiment [7], in [8], in [10], in [11], in experiment [18] and in experiment [16] was “inactive” each time. Further, in [14], the Potency entry is “inactive”. Also, in [13], the molecule was classed as inactive.
